Bioassay records: PubChem, Broad Institute
TcdB inh: blocks C. difficile toxin B glycohydrolase activity | P18177 | AID 652162 | hit rate 0.24% among 350,000 | inhibition, % at 9.99 µM | TcdB glycohydrolase enzymatic assay, plate reader; in the data active means inhibition above about 10%
Y pestis TopoI: blocks Yersinia pestis topoisomerase I activity; activity, % at 10 µM; Y. pestis Topo-I cleavage product accumulation, plate reader; AID 504884; hit rate 0.064% among 360,000; in the data active means activity above about 50%, passing the limit was not always enough
PfHsp40 rescue: rescue of PfHsp40-mediated yeast toxicity. AID 504582. S. cerevisiae expressing PfHsp40, growth rescue, ATP luminescence. hit rate 0.68% among 340,000. growth rescue, % at 12.5 µM; in the data active means growth rescue above about 28%, passing the limit was not always enough;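 further: yeast W303a lacking pdr1 and pdr3 grown in galactose medium; growth measured after three days at 30 °C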
BioA inh: inhibitors of Mycobacterium tuberculosis BioA enzyme. purified M. tuberculosis BioA enzyme, plate reader. inhibition, % at 9.99 µM. hit rate 0.096% among 360,000. AID 602481; in the data active means inhibition above about 40%
FadD28 FP inh: M. tuberculosis FadD28 bisubstrate binding inhibition. hit rate 0.22% among 360,000. FadD28 bisubstrate probe binding, fluorescence polarization. inhibition, % at 12.5 µM; in the data active means inhibition above about 8.5%, passing the limit was not always enough
PrP 5UTR inh: inhibition of PrP 5' UTR reporter expression. cell-based PrP 5' UTR mRNA reporter, plate reader. inhibition, % (no concentration beside the values). hit rate 0.35% among 340,000; in the data active means inhibition above about 52%; further: 0 = median of the neutral control wells
The depositor's hits bear a star; ? = inconclusive; . = not tested or not shown; ! = not confirmed by another sample. An excerpt weighted towards active compounds, which were near 1.2% of everything screened.

SMILES	TcdB inh	Y pestis TopoI	PfHsp40 rescue	BioA inh	FadD28 FP inh	PrP 5UTR inh
CCOc1ccc2ccccc2c1/C=N/NC(=O)c1ccncc1	11*	20	0	-1	-1	-10
O=S(=O)(O)c1cc(Cl)cc(N=Nc2ccc(O)cc2O)c1O	0	-18	58*	.	34*	-8
O=C(C[C@@H]1CC[C@@H]2NC[C@@H](O)COC[C@H]2O1)Nc1ccccc1	1	.	.	-2	.	.
O=C(Nc1ccccc1F)N1C[C@@H]2N[C@H](C1)C2c1ccc(-c2cccc(F)c2)cc1 (stereo not given in full)	24*!	.	.	.	.	.
CCCC#Cc1ccc([C@H]2[C@H]3CN(S(=O)(=O)Cc4ccccc4)CC(=O)N3[C@H]2CO)cc1	1	.	.	.	.	.
COCCN1C=C2C(=O)C(C)(OC(=O)CCC(=O)OC)C(=O)C(Br)=C2C=C1c1ccc(OC)cc1 (stereo not given)	.	-8	1	0	-2	-18
CCOC(=O)C1=CN(Cc2cccc(-c3cccnc3)c2)S(=O)(=O)N(C)C1C (stereo not given)	1	16	2	1	-4	-11
N#Cc1nc(Cc2cccc3ccccc23)oc1N1CCOCC1	1	1	0	0	2	-15
CCn1c(-c2cc(-c3ccc(C)cc3)nc3ccccc23)n[nH]c1=S	1	10	39*	3	-4	-1
CC=Cc1ccc2n(c1=O)C[C@@H]1[C@@H](CO)[C@H](C(=O)Nc3ccc(-c4ccccc4)cc3)N(C(C)=O)[C@H]21 (mixture of isomers)	-1	.	.	2	.	.
O=C(O)c1cc(N/N=C/c2ccc(-c3ccccc3)cc2)ccc1Cl	-3	-9	1	2	19*	-87
CC(=O)Nc1ccc(S(=O)(=O)Nc2nc3ccccc3nc2Nc2ccc(S(N)(=O)=O)cc2)cc1	.	-4	0	-1	2	-25
COc1ccc(-c2ccc3c(c2)O[C@H](CN(C)C(C)=O)[C@H](C)CN([C@H](C)CO)S3(=O)=O)cc1	-9	.	.	-1	.	.
CCS(=O)(=O)N1CCC2(CC1)CN(S(=O)(=O)c1ccccc1)[C@@H](CO)c1c2c2ccc(OC)cc2n1C	1	.	.	.	.	.
CCOc1ccc(C(=O)Nc2ccc(NC(=O)c3ccccc3)cc2)cc1Br	1	6	-1	-1	0	-11
COc1c(C)cc(C(=O)C2CCCN(C(=O)c3cccc(-n4cccn4)c3)C2)cc1C (stereo not given)	.	23	2	4	-6	-12
O=C(NNc1ccc(-c2csnn2)cc1)c1cc(Cl)cc(Cl)c1	18*	-4	.	17	-1	.
CCN(CC)C(=S)NC(=O)c1ccc(OC)c(Br)c1	.	-1	-2	-1	0	0
COC(=O)COc1ccccc1C(N)=O	2	4	-2	0	-1	-12
CCOC(=O)c1c(SC)[nH]c2c(Cl)cccc2c1=O	1	6	93*	5	0	-3
C[C@@H]1CCCCO[C@@H](CN(C)C(=O)c2ccccc2)[C@@H](C)CN([C@@H](C)CO)C(=O)c2cc(NC(=O)Cc3ccccc3)ccc2O1	0	.	.	0	.	.
COc1ccccc1NC(=S)NC1CCCC1	-1	8	6	.	-2	-18
CS(=O)(=O)N(CCC(=O)O)Cc1ccccc1	.	0	77*	2	-1	-9
C=CCOC(=O)c1cc(-c2ccc(/C=C3\C(=O)NC(=O)C(C#N)=C3C)o2)ccc1Cl	.	-19	?	7	20*	-39
O=C(NC(C(=O)N/N=C/c1cc([N+](=O)[O-])ccc1O)c1n[nH]c(=O)c2ccccc12)c1ccccc1 (stereo not given)	0	-1	82*	.	-2	-11
SMILES	TcdB inh	Y pestis TopoI	PfHsp40 rescue	BioA inh	FadD28 FP inh	PrP 5UTR inh
O=C(CNC(=O)c1cccc(Cl)c1)Nc1ccc(Br)cc1C(=O)c1ccccc1	0	36	36*	.	-5	-25
CS(=O)(=O)N1CCc2cc(C(=O)Nc3ccc(O)cc3)ccc21	25*	-2	0	0	0	2
CCOC(=O)c1cc2c(=Cc3ccc(N(C)C)cc3)c3ccccc3n2[n+]1C	3	-41	284*	.	-1	0
Cc1c2cc(O)c(=O)cc-2oc2cc(O)c(O)cc12	-18	-17	0	-66	12*	1
Cc1cc(C(=O)N/N=C/c2cc(Br)cc([N+](=O)[O-])c2O)c2ccccc2n1	.	-5	184*	.	1	-12
O=C(O)CCCN1C(=O)/C(=C\C(Cl)=C\c2ccccc2)SC1=S	1	5	0	1	9.3*	2
CNc1ccccc1C(=O)OC	0	2	-1	-1	0	2
Nc1ccc(C(=O)Nc2ccc3c(O)cc(S(=O)(=O)O)cc3c2)cc1	1	-8	1	5	15*	-5
C=CCn1c(SCC(=O)c2ccccc2)nnc1-c1cc2ccccc2o1	.	41	0	1	-5	-11
COc1ccc2c3c([nH]c2c1)[C@@H](CO)N(C(=O)C1CCCC1)CC31CN(C(=O)c2ccncc2)C1	-1	.	.	.	.	.
COc1cc(NCc2ccccc2O)c2ncccc2c1	1	-7	1	-1	12*	-22
O=C1CSC(=S)N1/N=C/c1ccc(O)c(O)c1O	.	-7	23	-1	9.4*	.
COc1cccc(-c2ccc([C@H]3[C@H](CO)N4C(=O)CN(C(=O)C5CCC5)C[C@@H]34)cc2)c1	2	.	.	.	.	.
Cc1ccccc1Nc1n[nH]c(=S)s1	2	1	.	-2	-1	.
C[C@H](CO)N1C[C@H](C)[C@H](CN(C)C(=O)Nc2cccc3ccccc23)Oc2c(NC(=O)Nc3ccc4c(c3)OCO4)cccc2C1=O	-1	.	.	0	.	.
C[C@H]1CN([C@@H](C)CO)S(=O)(=O)c2ccc(-c3cccnc3)cc2O[C@H]1CN(C)C	0	.	.	1	.	.
COC(=O)COc1ccc(-c2ccc(F)cc2)cc1C=O	1	-4	63*	.	-4	-24
Cc1noc(C)c1S(=O)(=O)Nc1ccc2c(c1)C(=O)N([C@@H](C)CO)C[C@@H](C)[C@H](CN(C)Cc1ccc(C(=O)O)cc1)O2	-2	.	.	1	.	.
COc1cc(/C=C2/C(=O)NN(c3ccc(C)c(Cl)c3)C2=O)cc([N+](=O)[O-])c1O	-1	-11	0	1	30*	-6
O=C(CNS(=O)(=O)c1ccc([N+](=O)[O-])cc1)N/N=C\c1ccc(O)cc1	14*	3	-1	-1	3	2
NC(=O)CN1CCN(C(=O)Nc2ccccc2)CC1	1	6	76*	3	-2	-13
CCCN1C[C@H](C)[C@H](OC)CN(C)C(=O)c2cc(NS(=O)(=O)c3cn(C)cn3)ccc2OC[C@H]1C	0	.	.	2	.	.
CO[C@H]1CN(C)C(=O)c2ccc(NC(=O)c3ccc(F)cc3)cc2OC[C@@H](C)N(C(=O)c2ccc(F)cc2)C[C@H]1C	-3	.	.	0	.	.
